JMJD2A Tudor inh = qHTS Assay for Inhibitors of JMJD2A-Tudor Domain; Lysine-specific demethylase 4A (Homo sapiens), O75164; Potency, µM (highest dose often 114 µM), actives largely listed as inhibitors; AlphaScreen JMJD2A-Tudor / H3K4me3 peptide binding; 4.4% of 390,000 active; AID 504339, 2011; further: nearly all actives have a fitted effect of over 50% in size
PLK1 PBD inh = qHTS for Inhibitors of PLK1-PDB (polo-like kinase 1 - polo-box domain): Primary Screen; Plk1 PBD binding of FITC phosphopeptide, fluorescence polarization; 2.8% of 360,000 active; Potency, µM, most hits filed as inhibitors; AID 720504, 2013; Serine/threonine-protein kinase PLK1 (Homo sapiens), P53350; further: series mostly up to about 57 µM; nearly all actives have a fitted effect of over 65% in size
HP1b binding inh = HTS for Inhibitors of HP1-beta Chromodomain Interactions with Methylated Histone Tails; AlphaScreen HP1-beta / biotin-H3K9me3 peptide binding; Potency, µM (doses to about 114 µM), actives largely listed as inhibitors; 0.56% of 390,000 active; AID 540317, 2011; further: nearly all actives have a fitted effect of over 70% in size
Target sequence (P83916 whole entry, looked up): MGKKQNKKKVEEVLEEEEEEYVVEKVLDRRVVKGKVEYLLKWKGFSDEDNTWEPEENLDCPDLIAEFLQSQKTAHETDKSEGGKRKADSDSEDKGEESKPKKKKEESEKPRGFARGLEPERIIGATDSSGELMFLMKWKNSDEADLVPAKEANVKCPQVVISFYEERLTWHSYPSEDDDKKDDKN
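AlphaScreen: HP1-beta (50 nM) preformed 30 min with biotin-H3(1-18)K9me3 peptide (50 nM) in PBS pH 7.4, 0.01% Tween-20. Compound added for 30 min at RT, then streptavidin donor/nickel chelate acceptor beads (10 ug/mL) for 30 min.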
KAT2A inh = qHTS Assay for Inhibitors of GCN5L2. GCN5L2 HAT assay, ThioGlo1 CoA-SH fluorescence. Potency, µM (titrated, usually from 58.9 µM), usual class: inhibitors. 0.21% of 390,000 active
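ThioGlo1-coupled HAT assay: 20nM GCN5L2, 70uM acetyl-CoA, 75uM H3(1-25) peptide, pH 7.5. Fluorescence read at 340/540nm at start and after 20 min at room temperature.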
BAZ2B block = qHTS Assay for Inhibitors of BAZ2B; Bromodomain adjacent to zinc finger domain protein 2B (Homo sapiens), Q9UIF8; AlphaScreen BAZ2B-H3K14Ac peptide displacement; Potency, µM (doses to about 114 µM), actives largely listed as inhibitors; 4.4% of 360,000 active; AID 504333, 2011; further: nearly all actives have a fitted effect of over 60% in size
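Inhibition is scored as reduced AlphaScreen emission. The BAZ2B/b-H3(5-23)K14Ac complex (50 nM each) in PBS pH 7.4, 0.01% Tween-20 meets compound (up to 110 uM) for 30 min at RT before bead addition.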
PI5P4K alpha inh = qHTS for Inhibitors of phosphatidylinositol 5-phosphate 4-kinase (PI5P4K); 1.2% of 330,000 active; PI5P4Kalpha enzyme, ADP-Glo luminescence, 60 min; hits give low values; max response, %; AID 652105, 2013; Phosphatidylinositol 5-phosphate 4-kinase type-2 alpha (Homo sapiens), P48426; active means max response of -50% or lower; inconclusive means between -30% and -50%; inactive means -30% or higher; further: value at the top dose of about 77 µM
Target sequence (P48426 whole entry, looked up): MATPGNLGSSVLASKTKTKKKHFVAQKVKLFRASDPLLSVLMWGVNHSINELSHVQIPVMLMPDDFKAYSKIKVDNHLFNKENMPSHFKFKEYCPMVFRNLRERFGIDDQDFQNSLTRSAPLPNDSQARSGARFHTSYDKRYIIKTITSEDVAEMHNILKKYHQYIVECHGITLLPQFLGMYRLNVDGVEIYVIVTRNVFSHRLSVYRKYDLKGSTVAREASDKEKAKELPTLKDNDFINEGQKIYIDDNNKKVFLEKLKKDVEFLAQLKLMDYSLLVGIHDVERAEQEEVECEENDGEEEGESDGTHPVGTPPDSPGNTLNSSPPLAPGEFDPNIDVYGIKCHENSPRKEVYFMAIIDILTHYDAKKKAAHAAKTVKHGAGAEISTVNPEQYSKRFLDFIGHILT
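Compounds were pin-transferred onto PI5P4Kalpha and substrate in HEPES pH 7.4 buffer with EGTA, CHAPS and 5% DMSO. ATP (5 microM final) started the reaction, which ran 60 minutes at room temperature before ADP-Glo detection.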
Hits are given with their value; [ ] = another dose, or the depositor's remark. This is a sample that favours compounds with a hit; in the whole collection about 7% have one here. Unless noted, the call rests on the fitted dose curve; in most records, active means well fitted curve in the direction sought with a large enough effect; inconclusive means small, poorly fitted or top-dose-only effect, or another doubt; inactive means no such curve, though single readings can be large; an effect the other way counts as inactive or inconclusive.

COc1ccc(Br)cc1CNC(=O)c1ccc(-n2c(C)cc3c2CCC(C)C3)cc1 (stereo not drawn) was read as JMJD2A Tudor inh inactive, HP1b binding inh inactive, KAT2A inh inactive and BAZ2B block inactive.
`COc1ccc(CN(C)C(=O)CNC(=O)c2sc3ccccc3c2Cl)c(OC)c1` gave PLK1 PBD inh inactive and PI5P4K alpha inh inactive.
CCCCNC(=O)CN1CCN(c2ccc(NC(=O)c3ccc(OC)cc3)cc2C(=O)O)CC1 was read as JMJD2A Tudor inh inconclusive, HP1b binding inh inactive, KAT2A inh inactive and BAZ2B block inactive.
`O=C1NC(=Nc2ccc(O)cc2)S/C1=C/c1ccco1` gave JMJD2A Tudor inh inactive, PLK1 PBD inh inactive, HP1b binding inh inactive, KAT2A inh inactive, BAZ2B block inactive and PI5P4K alpha inh inconclusive.
For Cc1cccc(S(=O)(=O)c2cn(Cc3ccccc3)c3cc(N4CCCCC4)c(F)cc3c2=O)c1 the results were JMJD2A Tudor inh inactive, HP1b binding inh inactive, KAT2A inh inactive and BAZ2B block inactive.
`CCCN1CCN(c2cc3c(cc2F)c(=O)c(S(=O)(=O)c2ccc(Cl)cc2)cn3C)CC1` gave JMJD2A Tudor inh inactive, HP1b binding inh inactive, KAT2A inh inactive and BAZ2B block inactive.
For O=C(CN1CCCC1)Nc1ccc(Br)cc1 the results were JMJD2A Tudor inh 13µM, PLK1 PBD inh inactive, HP1b binding inh inconclusive, KAT2A inh inactive, BAZ2B block 50µM and PI5P4K alpha inh inactive.
O=C(Nc1ccccc1C(F)(F)F)c1cc(-c2ccc3c(c2)OCCO3)on1 was read as JMJD2A Tudor inh inactive, HP1b binding inh inactive, KAT2A inh inactive and BAZ2B block inactive.
Cc1cc(C)c(C#N)c(N2CCCC2)n1 was read as JMJD2A Tudor inh inactive, PLK1 PBD inh inactive, HP1b binding inh inactive, KAT2A inh inconclusive and BAZ2B block inactive.
Cc1nn(C)c(-c2n[nH]c(=S)n2Cc2ccco2)c1Cl was read as JMJD2A Tudor inh 22.4µM, PLK1 PBD inh inactive, HP1b binding inh inactive, KAT2A inh inactive, BAZ2B block inactive and PI5P4K alpha inh inactive.
Cc1ccccc1OCc1ccc(-c2nc(C#N)c(NCc3cccnc3)o2)o1 was read as JMJD2A Tudor inh 16µM, HP1b binding inh inactive, KAT2A inh inactive and BAZ2B block 32µM.
Screening COc1ccc(/C=C/C(=O)c2ccc(OC)cc2OC)c(OC)c1 returned JMJD2A Tudor inh inactive, PLK1 PBD inh inactive, HP1b binding inh inactive, KAT2A inh inactive, BAZ2B block inactive and PI5P4K alpha inh inactive.
For COc1ccc(C(=O)C2CCCN(Cc3cc(Cl)ccc3O)C2)c(OC)c1 (stereo not drawn) the results were JMJD2A Tudor inh inactive, PLK1 PBD inh inactive, HP1b binding inh inactive, KAT2A inh inactive, BAZ2B block inactive and PI5P4K alpha inh inactive.
For Cc1ccc(C)c(-n2[nH]c3c4c(ccc3c2=O)C(=O)c2ccccc2C4=O)c1 the results were JMJD2A Tudor inh inconclusive, PLK1 PBD inh inactive, HP1b binding inh 50µM, KAT2A inh inactive, BAZ2B block 45µM and PI5P4K alpha inh inactive.
COc1ccc(C2CCCCCN2C(=O)C2CCN(S(=O)(=O)c3cccc(C(C)=O)c3)CC2)cc1 (stereo not drawn) was read as JMJD2A Tudor inh inactive, PLK1 PBD inh inactive, HP1b binding inh inactive and PI5P4K alpha inh inactive.
For CC12C(=O)N(c3ccccn3)C(=O)C1C1C=CC2C1 (stereo not drawn) the results were JMJD2A Tudor inh inactive, PLK1 PBD inh 30µM, HP1b binding inh inactive, KAT2A inh inactive, BAZ2B block inactive and PI5P4K alpha inh inactive.
O=C1NCCCC1C(=O)N/N=C/c1cc([N+](=O)[O-])ccc1O (stereo not drawn) was read as JMJD2A Tudor inh 40µM, PLK1 PBD inh inactive, HP1b binding inh inactive, KAT2A inh inactive, BAZ2B block 50µM and PI5P4K alpha inh inactive.
For Cc1ccc(NC(=O)C2CCCN2S(=O)(=O)c2ccc3nc(-c4ccccc4)[nH]c3c2)cc1C (stereo not drawn) the results were JMJD2A Tudor inh inactive, HP1b binding inh inactive, KAT2A inh inactive and BAZ2B block 79.4µM.
For COc1ccc(NC(=O)c2c(NCc3cccs3)sc3c2CCCC3)c(OC)c1 the results were JMJD2A Tudor inh inconclusive, HP1b binding inh inactive, KAT2A inh inactive and BAZ2B block inconclusive.
Screening S=c1[nH]nc(COc2ccccc2)n1/N=C/c1ccco1 returned JMJD2A Tudor inh 18µM, PLK1 PBD inh inactive, HP1b binding inh inactive, KAT2A inh inactive, BAZ2B block inconclusive and PI5P4K alpha inh inactive.
CC(=O)NC1C(=O)N(CCN2CCOCC2)c2ccc(F)cc21 (stereo not drawn) was read as JMJD2A Tudor inh 22µM, PLK1 PBD inh inactive, HP1b binding inh inactive, KAT2A inh inactive, BAZ2B block 10µM and PI5P4K alpha inh inactive.
Screening Cc1cccc(C(=O)O)c1O returned KAT2A inh inactive.
`O=C(CN1CCCC1)Nc1ccc(OC(F)(F)F)cc1` gave JMJD2A Tudor inh 0.79µM, PLK1 PBD inh inactive, HP1b binding inh inconclusive, KAT2A inh inactive, BAZ2B block inconclusive and PI5P4K alpha inh inactive.
CC1CCC(NC(=O)CN(C)CC(=O)Nc2ccc(F)cc2)CC1 (stereo not drawn) was read as JMJD2A Tudor inh inactive, PLK1 PBD inh inactive, HP1b binding inh inactive, KAT2A inh inactive, BAZ2B block inactive and PI5P4K alpha inh inactive.
O=C(c1ccccc1)c1ccc(OCCO)cc1 was read as JMJD2A Tudor inh inactive, PLK1 PBD inh inactive, HP1b binding inh inactive, KAT2A inh inactive, BAZ2B block inactive and PI5P4K alpha inh inactive.
Cn1c2ccccc2c2c(C(=O)NCc3ccco3)cn(C3CCCCC3)c(=O)c21 was read as JMJD2A Tudor inh inactive, PLK1 PBD inh inconclusive, HP1b binding inh inactive, KAT2A inh inactive, BAZ2B block inconclusive and PI5P4K alpha inh inactive.
Cc1cccc(CSCc2ccc(C(=O)O)o2)c1 was read as JMJD2A Tudor inh inactive, PLK1 PBD inh 24µM, HP1b binding inh inconclusive, KAT2A inh inactive, BAZ2B block inactive and PI5P4K alpha inh inactive.
For CC(C)CCNC(=O)NC(=O)COC(=O)/C=C/c1cc(Br)ccc1F the results were JMJD2A Tudor inh 14µM, PLK1 PBD inh 15µM, HP1b binding inh inactive, KAT2A inh inactive, BAZ2B block inactive and PI5P4K alpha inh -62.
`CN1C(=O)CC(=O)N(C)c2cc(S(=O)(=O)N(C)Cc3ccccc3)ccc21` gave JMJD2A Tudor inh inactive, PLK1 PBD inh 7.5µM, HP1b binding inh inconclusive, KAT2A inh inactive, BAZ2B block inactive and PI5P4K alpha inh inactive.

From PubChem
